Source: PubChem BioAssay (NCI)
Values joined by “and” are separate entries in the source; they are usually repeats but may differ in a detail not shown here. Equal values may be shown once. The panel holds about 83,000 compounds, 20% with a hit somewhere; the sample as a whole holds those more often.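 Results are percent growth after 48 hours of single-concentration exposure. 100 means growth as in untreated cells, lower positive values show inhibition; negative values down to -100 show cell death.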

Key:
Test in all cases: NCI-60 one-dose screen, 48 h (100 = growth as untreated, 0 = no growth, -100 = all killed); active means growth percent below 10; inactive means the rest
SR leukemia = system: SR leukemia
RPMI-8226 leukemia = conditions: 10 µM unless noted
OVCAR-8 ovarian = system: OVCAR-8 ovarian
OVCAR-5 ovarian = system: OVCAR-5 ovarian
OVCAR-4 ovarian = system: OVCAR-4 ovarian
SK-OV-3 ovarian = conditions: 10 µM unless noted
IGROV1 ovarian = system: IGROV1 ovarian
OVCAR-3 ovarian = system: OVCAR-3 ovarian
HS 578T breast = system: HS 578T breast
NCI/ADR-RES ovarian = conditions: 10 µM unless noted

Measured: growth

Cn1c(SSc2ccc(-c3cccnc3)n2C)ccc1-c1cccnc1
inactive: SR leukemia; 10 µM unless noted 86.8% and 58.3% | RPMI-8226 leukemia 96.5% and 92.1% | OVCAR-8 ovarian; 10 µM unless noted 97.4% and 103% | OVCAR-5 ovarian; 10 µM unless noted 141% and 115% | OVCAR-4 ovarian; 10 µM unless noted 80.3% and 101% | SK-OV-3 ovarian 131% and 120% | IGROV1 ovarian; 10 µM unless noted 103% and 88.1% | OVCAR-3 ovarian; 10 µM unless noted 98.9% and 102% | HS 578T breast; 10 µM unless noted 104% | NCI/ADR-RES ovarian 103% and 101%

CC1CCCC(=O)O1 (centres undefined)
inactive: SR leukemia; 10 µM unless noted 104% | RPMI-8226 leukemia 96.7% and 94.7% | OVCAR-8 ovarian; 10 µM unless noted 110% and 95.2% | OVCAR-5 ovarian; 10 µM unless noted 101% | OVCAR-4 ovarian; 10 µM unless noted 96% and 104% | SK-OV-3 ovarian 98% and 110% | IGROV1 ovarian; 10 µM unless noted 96% and 99.9% | OVCAR-3 ovarian; 10 µM unless noted 103% and 115% | HS 578T breast; 10 µM unless noted 110% and 105%

CCN(CC)CCOc1ccc(/C=N/Nc2nc3c([nH]2)c(=O)n(C)c(=O)n3C)cc1
inactive: SR leukemia; 10 µM unless noted 102% and 96.8% | RPMI-8226 leukemia 90.7% and 108% | OVCAR-8 ovarian; 10 µM unless noted 107% and 104% | OVCAR-5 ovarian; 10 µM unless noted 117% and 89.7% | OVCAR-4 ovarian; 10 µM unless noted 107% and 105% | SK-OV-3 ovarian 106% and 107% | IGROV1 ovarian; 10 µM unless noted 110% and 91.2% | OVCAR-3 ovarian; 10 µM unless noted 114% and 94.8% | HS 578T breast; 10 µM unless noted 106% and 105%

COc1ccc(Cl)cc1C(=O)NCCc1ccc(S(=O)(=O)NC(=O)NC2CCCCC2)cc1
inactive: SR leukemia; 10 µM 105% and 90% | SR leukemia; 100 µM 61.3% | RPMI-8226 leukemia 104% and 99.5% | OVCAR-8 ovarian; 10 µM 99.8% and 100% | OVCAR-8 ovarian; 100 µM 67.3% | OVCAR-5 ovarian; 10 µM 111% and 112% | OVCAR-5 ovarian; 100 µM 101% | OVCAR-4 ovarian; 10 µM 117% and 103% | OVCAR-4 ovarian; 100 µM 58.7% | SK-OV-3 ovarian 103% and 96.1% | IGROV1 ovarian; 10 µM 119% and 99.4% | IGROV1 ovarian; 100 µM 69.2% | OVCAR-3 ovarian; 10 µM 112% and 121% | OVCAR-3 ovarian; 100 µM 66.1% | HS 578T breast; 10 µM 94.7% and 110% | HS 578T breast; 100 µM 54.8%
